Read-out in assay [1]: Interleukin-8 (IL8), CXCL8 (gene 3576)
Put plainly: BSK_3C_IL8: BioMAP Diversity Plus: 3C Assay for Interleukin-8 (IL8) Biomarker Activity (AID 2283020). The settings on record: primary human endothelial cells (HUVEC); actives raise or lower the signal. In short, it runs like this:
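Using DMSO-treated wells as the baseline, bidirectional curve fitting was applied to ELISA-measured IL-8 from human umbilical vein endothelial cultures sampled 24 h after compound addition.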

Read-out in assay [2]: Monokine induced gamma interferon (MIG), CXCL9 (gene 4283)
Put plainly: BSK_3C_MIG: BioMAP Diversity Plus: 3C Assay for Monokine induced gamma interferon (MIG) Biomarker Activity (AID 2283021). The following applies: primary human endothelial cells (HUVEC); actives raise or lower the signal. The essentials: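 ELISA-measured MIG in dosed HUVEC 3C cultures at 24 h, analysed by bidirectional fitting with DMSO defining baseline activity.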

The nature of assay [3]: BSK_3C_SRB: Viability Assessment in the BioMAP Diversity Plus: 3C Assay (AID 2283023).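 Note: fitted both ways against DMSO so a hit may be signal rise or drop.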 The following applies: primary human endothelial cells (HUVEC). The essentials: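 Human umbilical vein endothelial cells in the 3C system, treated 24 h. Total protein measured by 0.1% sulforhodamine B staining after 10% TCA fixation, read at 560 nm; bidirectional fit versus DMSO.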
Read-out in assay [4]: Matrix Metallopeptidase 1 (MMP1), MMP1 (gene 4312)
Put plainly: BSK_BE3C_MMP1: BioMAP Diversity Plus: BE3C Assay for Matrix Metallopeptidase 1 (MMP1) Biomarker Activity (AID 2283024). The following applies: primary human bronchial epithelial cells; actives raise or lower the signal. The essentials:
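In this multiplexed primary-cell system, human bronchial epithelium received chemicals for 24 h before an ELISA for MMP1. Values reflect bidirectional fits normalised to the DMSO baseline.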

The nature of assay [5]: BSK_3C_Vis: BioMAP Diversity Plus: 3C Assay for Morphology Visualization (AID 2283025).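 For AC50: light microscopy image of cell morphology used as background control.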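 Note: fitted both ways so gain or loss versus DMSO counts.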 The following applies: primary human endothelial cells (HUVEC). The essentials:
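Light-microscopy morphology readout, 24 h exposure, human primary umbilical vein endothelium; analysed relative to DMSO with bidirectional fitting.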

Read-out in assay [6]: Pselectin, SELP (gene 6403)
Put plainly: BSK_4H_Pselectin: BioMAP Diversity Plus: 4H Assay for Pselectin Biomarker Activity (AID 2283026). The settings on record: primary human endothelial cells (HUVEC); actives raise or lower the signal. In short, it runs like this:
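Bidirectional fits against DMSO gave the endpoint. Cells: primary human umbilical vein endothelium, chemical-treated for 24 h before ELISA detection of P-selectin.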

Assay [7] is described as follows: BSK_4H_SRB: Viability Assessment in the BioMAP Diversity Plus: 4H Assay (AID 2283027).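 Note: cells exposed to compound for 24 h before staining.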 The settings on record: primary human endothelial cells (HUVEC). In short, it runs like this: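 Cytotoxicity readout: sulforhodamine B (0.1%) staining of total protein after 10% TCA fixation, measured at 560 nm in human umbilical vein endothelium at 24 h. DMSO set the baseline; fitting was bidirectional.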

Assay [8] in a line: BSK_BE3C_SRB: Viability Assessment in the BioMAP Diversity Plus: BE3C Assay (AID 2283028). The settings on record: primary human bronchial epithelial cells. In short, it runs like this:
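Human bronchial epithelial primary cells in confluent culture, 24 h after chemical dosing; total protein by 0.1% SRB staining after 10% TCA fixation, read at 560 nm. Bidirectional fitting versus DMSO baseline.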

Read-out in assay [9]: Thrombomodulin, THBD (gene 7056)
Put plainly: BSK_3C_Thrombomodulin: BioMAP Diversity Plus: 3C Assay for Thrombomodulin Biomarker Activity (AID 2283029). The following applies: primary human endothelial cells (HUVEC); actives raise or lower the signal. The essentials: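 In a multiplexed primary-cell system, human umbilical vein endothelium received chemical and was assayed 24 h later for thrombomodulin by ELISA. Parallel cultures were SRB-stained (0.1% SRB after 10% TCA fixation, read at 560 nm) to flag cytotoxicity.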

Read-out in assay [10]: Urokinase-type plasminogen activator receptor (uPAR), PLAUR (gene 5329)
Put plainly: BSK_4H_uPAR: BioMAP Diversity Plus: 4H Assay for Urokinase-type plasminogen activator receptor (uPAR) Biomarker Activity (AID 2283030). The following applies: primary human endothelial cells (HUVEC); actives raise or lower the signal. In short, it runs like this: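 Human umbilical vein endothelial cells in the 4H system, 24 h after chemical dosing. Cell-surface uPAR measured by ELISA, fitted in both directions versus DMSO; cytotoxicity checked by SRB total protein in parallel cultures.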

Read-out in assay [11]: Vascular endothelial growth factor receptor 2 (Homo sapiens) (UniProt P35968)
Put plainly: BSK_4H_VEGFRII: BioMAP Diversity Plus: 4H Assay for Vascular endothelial growth factor receptor 2 (VEGFR2) Biomarker Activity (AID 2283031). The settings on record: primary human endothelial cells (HUVEC); actives raise or lower the signal. The essentials: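 Primary human umbilical vein endothelial cells (4H system), 24 h exposure; cell-surface VEGFR2 measured by ELISA. Bidirectional fitting versus DMSO; cytotoxicity checked in parallel by SRB total-protein staining.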

Read-out in assay [12]: Human Leukocyte Antigen - DR isotype (HLADR), HLA-DRA (gene 3122)
Put plainly: BSK_BE3C_HLADR: BioMAP Diversity Plus: BE3C Assay for Human Leukocyte Antigen - DR isotype (HLADR) Biomarker Activity (AID 2283032). The following applies: primary human bronchial epithelial cells; actives raise or lower the signal. In short, it runs like this:
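BioMAP BE3C format: human bronchial epithelium, 24 h compound treatment, ELISA detection of HLA-DR, with bidirectional analysis relative to DMSO.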

Read-out in assay [13]: Vascular cell adhesion molecule 1 (VCAM1), VCAM1 (gene 7412)
Put plainly: BSK_4H_VCAM1: BioMAP Diversity Plus: 4H Assay for Vascular cell adhesion molecule 1 (VCAM1) Biomarker Activity (AID 2283033).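 Note: cell-surface VCAM-1 protein measured by ELISA.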 The settings on record: primary human endothelial cells (HUVEC); actives raise or lower the signal. In short, it runs like this:
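In this human endothelial (HUVEC) system, biomarker ELISA was run 24 h after compound addition, and total protein in parallel wells was assessed by SRB at 560 nm; DMSO served as negative control.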

Read-out in assay [14]: Interferon-gamma inducible Protein 10 (IP10), CXCL10 (gene 3627)
Put plainly: BSK_BE3C_IP10: BioMAP Diversity Plus: BE3C Assay for Interferon-gamma inducible Protein 10 (IP10) Biomarker Activity (AID 2283034). The settings on record: primary human bronchial epithelial cells; actives raise or lower the signal. The essentials: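 BE3C cells (human bronchial epithelial, primary); 24 h exposure; ELISA for IP-10; DMSO-referenced bidirectional fit.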

Read-out in assay [15]: Monokine induced gamma interferon (MIG), CXCL9 (gene 4283)
Put plainly: BSK_BE3C_MIG: BioMAP Diversity Plus: BE3C Assay for Monokine induced gamma interferon (MIG) Biomarker Activity (AID 2283035).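 Note: MIG protein measured by ELISA in BE3C cultures after 24 h of dosing.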 The following applies: primary human bronchial epithelial cells; actives raise or lower the signal. In short, it runs like this:
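hu bronchial epithelial 1° cells, 24 h cpd; MIG by ELISA; bidirectional fit, DMSO = baseline.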

Read-out in assay [16]: Transforming growth factor beta 1 (TGFb1), TGFB1 (gene 7040)
Put plainly: BSK_BE3C_TGFb1: BioMAP Diversity Plus: BE3C Assay for Transforming growth factor beta 1 (TGFb1) Biomarker Activity (AID 2283036;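 note: TGF-b1 protein level measured by ELISA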). The settings on record: primary human bronchial epithelial cells; actives raise or lower the signal. The essentials:
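TGF-b1 measured via ELISA, 24 h after chemical dosing of human bronchial epithelial cells (BE3C). Overt cytotoxicity assessed in parallel by SRB (0.1%, TCA-fixed, 560 nm); analysis bidirectional relative to DMSO.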

Read-out in assay [17]: urokinase plasminogen activator (uPA), PLAU (gene 5328)
Put plainly: BSK_BE3C_uPA: BioMAP Diversity Plus: BE3C Assay for urokinase plasminogen activator (uPA) Biomarker Activity (AID 2283038).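 Note: uPA protein level quantified by ELISA in cell cultures; uPA read one day after compound addition.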 The following applies: primary human bronchial epithelial cells; actives raise or lower the signal. In short, it runs like this:
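Primary human bronchial epithelial cells, uPA measured by ELISA 24 h after dosing. Bidirectional change relative to DMSO; cytotoxicity checked in parallel cultures by sulforhodamine B total-protein staining.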

Read-out in assay [18]: Urokinase-type plasminogen activator receptor (uPAR), PLAUR (gene 5329)
Put plainly: BSK_BE3C_uPAR: BioMAP Diversity Plus: BE3C Assay for Urokinase-type plasminogen activator receptor (uPAR) Biomarker Activity (AID 2283039).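 For outcome: cells exposed to compound for one day before measurement.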 The following applies: primary human bronchial epithelial cells; actives raise or lower the signal. The essentials: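 Chemically treated human bronchial epithelial cells (lung primary) are assayed for uPAR by ELISA after 24 h, with data fitted in both directions using DMSO as negative control.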

Assay [19] concerns the target human Vitamin D Receptor (VDR), VDR (gene 7421) (UniProt P11473). Put plainly: ATG_VDR_TRANS: Attagene TRANS-FACTORIAL HepG2 Assay for human Vitamin D Receptor (VDR) (AID 2283022; active = hit-call score of the fitted dose curve at least 0.9, where 1 is the maximum). The essentials:
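HepG2 cells were transiently transfected with GAL4-UAS reporter units and a chimeric VDR-Gal4 construct, then dosed for 24 hours. Reporter mRNA was quantified by RT-PCR, fluorescent labeling, HpaI digestion and capillary electrophoresis; gain of signal analysed vs DMSO.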

Read-out in assay [20]: Plasminogen activator inhibitor-1 (PAI1), SERPINE1 (gene 5054)
Put plainly: BSK_BE3C_PAI1: BioMAP Diversity Plus: BE3C Assay for Plasminogen activator inhibitor-1 (PAI1) Biomarker Activity (AID 2283037). The settings on record: primary human bronchial epithelial cells; actives raise or lower the signal. The essentials: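 In this multiplexed primary-cell system, bronchial epithelial cells receive test chemical and are sampled at 24 h. PAI-1 is read by ELISA, with DMSO serving as negative control for bidirectional fitting.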

Structures are written as SMILES. Results filed as inconclusive are left out. Where a structure was tested more than once in an assay, its records may differ in their call. Calls of active or inactive are those of the source. Rule for the calls, unless noted: active = hit-call score of the fitted dose curve at least 0.9, where 1 is the maximum; inactive = score below 0.9.

Experimental findings from PubChem BioAssay (EPA / NIEHS) are described below.

human Vitamin D Receptor (VDR), VDR (gene 7421), sequence (P11473 whole entry, looked up, the tested form may be a part): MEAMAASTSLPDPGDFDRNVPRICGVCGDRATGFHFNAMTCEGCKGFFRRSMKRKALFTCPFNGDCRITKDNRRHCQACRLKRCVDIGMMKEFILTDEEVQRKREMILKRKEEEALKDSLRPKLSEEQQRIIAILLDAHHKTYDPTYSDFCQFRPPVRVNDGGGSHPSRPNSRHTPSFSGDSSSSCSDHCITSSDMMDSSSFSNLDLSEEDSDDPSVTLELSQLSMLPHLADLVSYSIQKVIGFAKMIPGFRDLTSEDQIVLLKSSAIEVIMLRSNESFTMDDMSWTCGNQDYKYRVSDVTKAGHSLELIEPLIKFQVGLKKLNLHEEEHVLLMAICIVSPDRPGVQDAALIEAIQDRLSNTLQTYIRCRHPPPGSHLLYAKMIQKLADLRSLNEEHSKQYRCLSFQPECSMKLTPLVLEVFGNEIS

Take `CN(C)[C@@H]1C(=O)C(C(N)=O)=C(O)[C@@]2(O)C(=O)C3=C(O)c4c(O)cccc4[C@@](C)(O)[C@H]3[C@H](O)[C@@H]12`: the outcome in assay [1], in assay [2], in [3], in assay [4], in assay [5] and in assay [6] was inactive. Moreover, the outcome in assay [7], in assay [8], in [9], in assay [10], in assay [11] and in assay [12] was inactive. Further, the outcome in assay [13], in [14], in assay [15], in assay [16], in [17] and in [18] was inactive. Further, the concentration at half-maximal activity (AC50) (usually the concentration at which the activity in the assay is half-maximal) in assay [4] is 15.8 µM (active).
`COc1ccc(C(=CC(=O)N2CCOCC2)c2ccc(Cl)cc2)cc1OC`: the result in [1], in assay [2], in assay [19], in [3], in [4] and in assay [5] was inactive. Moreover, the result in assay [6], in assay [7], in [8], in assay [10], in assay [11] and in assay [12] was inactive. Moreover, the outcome in assay [13], in assay [14], in assay [15], in [16], in assay [17] and in assay [18] was inactive. In addition, the AC50 in assay [9] is 3.36 µM (active).
Take `CCOP(=O)(SC(C)CC)N1CCSC1=O` (configuration not stated): the outcome in assay [1], in assay [2], in [19], in [3], in assay [4] and in [5] was inactive. For the same compound, the result in assay [6], in assay [7], in [8], in assay [9], in assay [10] and in [11] was inactive. Further, the result in assay [12], in assay [13], in [14], in assay [15], in assay [16] and in [20] was inactive. The outcome in assay [17] and in assay [18] was inactive.
For `COP(=O)(OC)C(O)C(Cl)(Cl)Cl` (configuration not stated), the outcome in [1], in [2], in [19], in assay [3], in assay [4] and in assay [6] was inactive. Also, the outcome in [7], in [8], in assay [9], in assay [10], in assay [11] and in assay [12] was inactive. The outcome in [13], in assay [14], in assay [15], in assay [16], in assay [20] and in [17] was inactive. Moreover, the AC50 in assay [5] is 9.8 µM (active); in assay [18] it was 5.49 µM (active).
As for `CNC(=O)ON=C(SC)C(=O)N(C)C`, the result in [1], in assay [2], in assay [3], in [4], in [6] and in assay [7] was inactive. Moreover, the outcome in assay [8], in assay [9], in assay [10], in assay [11], in assay [12] and in [13] was inactive. Moreover, the result in assay [14], in assay [15], in assay [16], in assay [20], in [17] and in [18] was inactive. Further, the AC50 in assay [5] was 39 µM (active).
In the case of `CC(C)=CC1C(C(=O)OCN2C(=O)C3=C(CCCC3)C2=O)C1(C)C` (configuration not stated), the outcome in assay [1], in [2], in [19], in assay [5], in assay [7] and in assay [8] was inactive. For the same compound, the outcome in assay [9], in assay [11], in assay [13], in assay [14], in assay [15] and in assay [16] was inactive. Also, the result in assay [20], in assay [17] and in assay [18] was inactive. The AC50 in assay [3] was 27.2 µM (active); in assay [4], 11.3 µM (active); in assay [6] it was 20 µM (active); in assay [10], 8.64 µM (active); in [12], 20 µM (active).
